The first experiment has as its target HLA-C*04:01. The experiment is described as follows: thermal melting temperature (Tm) of peptide-HLA complex; higher = more thermostable pHLA complex. Conditions: C1R-A*02:01. On the procedure: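 Endogenous HLA-C*04:01 ligands were detected in the thermostability assays of both the C1R-A*02:01 and C1R-B*07:02 lines. Lysates were heated 10 min at 37-73 °C and pHLA immunoprecipitated with W6/32. Peptides were quantified by DIA-MS and Tm was taken from a logistic sigmoid fit.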
Sequence ILDPHVVLL registered a thermal melting temperature of 54.8 °C.

VFHVQQTEM registered a thermal melting temperature of 53.8 °C.

As for FFDSQGQVLL, the thermal melting temperature came to 51 °C.

The sequence MLDPLEVHL returned a thermal melting temperature of 47.2 °C.

For the sequence TYDYAKTIL, the thermal melting temperature is 49 °C.

FNDTFVHV yielded a thermal melting temperature of 49.3 °C.

HFDDFVTNL registered a thermal melting temperature of 58.7 °C.

Sequence LFDDKAVEI registered a thermal melting temperature of 57.2 °C.

The sequence SYDHVELTF gave a thermal melting temperature of 51.3 °C.

VYDIAAKF: the thermal melting temperature came out at 56.9 °C.

In turn, VFDPIGHF displayed a thermal melting temperature of 59.3 °C.

Sequence GGSFDVADRMF yielded a thermal melting temperature of 53.1 °C.

Sequence NYDFGPIHM gave a thermal melting temperature of 54.2 °C.

VADPYVVIM displayed a thermal melting temperature of 53.4 °C.

Sequence YFPELIANF registered a thermal melting temperature of 45.6 °C.

In turn, FFDTNTSVL came in with a thermal melting temperature of 55.5 °C.

On to FTDEESRVF, for which the thermal melting temperature was 48.1 °C.

For RFEDSPSYV, the thermal melting temperature stood at 54.4 °C.

The sequence SFEEKPVYI gave a thermal melting temperature of 56.8 °C.

The sequence NYDEALRLL had a thermal melting temperature of 54 °C.

The sequence SFDETVTHF had a thermal melting temperature of 58.6 °C.

Regarding VWDVIGRSL, the thermal melting temperature worked out at 53.5 °C.

The sequence TFDVSPKAV showed a thermal melting temperature of 41.9 °C.

The sequence DFDMTLSRF yielded a thermal melting temperature of 52.8 °C.

FYPPDPAQL displayed a thermal melting temperature of 49.5 °C.

As to VYDLLKTNL, the thermal melting temperature was determined as 59 °C.

As to IFDSKVTEI, the thermal melting temperature worked out at 55.4 °C.

As to FFDPSLLHL, the thermal melting temperature came out at 55.4 °C.

Sequence SYDLANRDF registered a thermal melting temperature of 58.3 °C.

RFDSDVGEF returned a thermal melting temperature of 54.9 °C.

SFDAHLTEL registered a thermal melting temperature of 53 °C.

As to TFDASRTTF, the thermal melting temperature is 53.4 °C.

In turn, AFDASRTSF showed a thermal melting temperature of 52.4 °C.

Sequence AFDVHLNAF came in with a thermal melting temperature of 55.5 °C.

Take SFDEIHQLF: the thermal melting temperature came out at 47.8 °C.

For the sequence HFDLSVIEL, the thermal melting temperature was found to be 57.1 °C.

In turn, KADGVPVYL displayed a thermal melting temperature of 56.5 °C.

Consider FWDGKIVLV, for which the thermal melting temperature came out at 62.5 °C.

For the sequence AFDLTEQRY, the thermal melting temperature was found to be 55.9 °C.

FLPEAPAEL had a thermal melting temperature of 54.1 °C.

QLDPLVVEL showed a thermal melting temperature of 50 °C.

In turn, LYDEAIRHF gave a thermal melting temperature of 56.5 °C.

Take AYDDKIYYF: the thermal melting temperature was determined as 56.1 °C.

Turning to SFDSTVRL, the thermal melting temperature came out at 52.9 °C.

IYDEAISSF registered a thermal melting temperature of 58.9 °C.

SFDVSQKF yielded a thermal melting temperature of 49 °C.

Sequence VFDEAIRAVL registered a thermal melting temperature of 60.2 °C.

Still in this experiment, the particulars now being: C1R-B*07:02.
Consider ILDPHVVLL, for which the thermal melting temperature is 57.6 °C.

The sequence VFHVQQTEM registered a thermal melting temperature of 54.5 °C.

Turning to FFDSQGQVLL, the thermal melting temperature came out at 53.6 °C.

In turn, MLDPLEVHL registered a thermal melting temperature of 52.5 °C.

The sequence TYDYAKTIL had a thermal melting temperature of 46.9 °C.

Sequence FNDTFVHV gave a thermal melting temperature of 48.5 °C.

HFDDFVTNL showed a thermal melting temperature of 58 °C.

Take LFDDKAVEI: the thermal melting temperature stood at 57.2 °C.

In the case of SYDHVELTF, the thermal melting temperature was 51.9 °C.

For the sequence VYDIAAKF, the thermal melting temperature was 57.6 °C.

VFDPIGHF returned a thermal melting temperature of 58.8 °C.

In turn, GGSFDVADRMF returned a thermal melting temperature of 53.2 °C.

On to NYDFGPIHM, for which the thermal melting temperature turned out to be 55.8 °C.

For the sequence VADPYVVIM, the thermal melting temperature worked out at 54.6 °C.

On to YFPELIANF, for which the thermal melting temperature amounted to 45.3 °C.

Sequence FFDTNTSVL showed a thermal melting temperature of 59.4 °C.

For the sequence FTDEESRVF, the thermal melting temperature came to 46.7 °C.

For the sequence RFEDSPSYV, the thermal melting temperature worked out at 52.3 °C.

With SFEEKPVYI, the thermal melting temperature stood at 55.5 °C.

For the sequence NYDEALRLL, the thermal melting temperature amounted to 53 °C.

Take SFDETVTHF: the thermal melting temperature stood at 59.8 °C.

In turn, VWDVIGRSL registered a thermal melting temperature of 51.9 °C.

In turn, TFDVSPKAV came in with a thermal melting temperature of 48.1 °C.

Regarding DFDMTLSRF, the thermal melting temperature was 54.5 °C.

On to FYPPDPAQL, for which the thermal melting temperature worked out at 51.5 °C.

For VYDLLKTNL, the thermal melting temperature was 58.3 °C.

In turn, IFDSKVTEI showed a thermal melting temperature of 54.8 °C.

FFDPSLLHL gave a thermal melting temperature of 55.8 °C.

Take SYDLANRDF: the thermal melting temperature was determined as 57.8 °C.

Consider RFDSDVGEF, for which the thermal melting temperature worked out at 54.5 °C.

Turning to SFDAHLTEL, the thermal melting temperature came to 52.9 °C.

As for TFDASRTTF, the thermal melting temperature was determined as 53.5 °C.

As for AFDASRTSF, the thermal melting temperature is 52.8 °C.

Turning to AFDVHLNAF, the thermal melting temperature came to 55.9 °C.

On to SFDEIHQLF, for which the thermal melting temperature worked out at 52 °C.

Turning to HFDLSVIEL, the thermal melting temperature amounted to 60.5 °C.

Consider KADGVPVYL, for which the thermal melting temperature was determined as 57.1 °C.

As for FWDGKIVLV, the thermal melting temperature stood at 60.7 °C.

In turn, AFDLTEQRY registered a thermal melting temperature of 56.4 °C.

In turn, FLPEAPAEL yielded a thermal melting temperature of 55.9 °C.

The sequence QLDPLVVEL yielded a thermal melting temperature of 46.9 °C.

With LYDEAIRHF, the thermal melting temperature is 60 °C.

Sequence AYDDKIYYF yielded a thermal melting temperature of 55.7 °C.

SFDSTVRL came in with a thermal melting temperature of 54.6 °C.

IYDEAISSF displayed a thermal melting temperature of 62.7 °C.

Regarding SFDVSQKF, the thermal melting temperature was found to be 49.7 °C.

In turn, VFDEAIRAVL yielded a thermal melting temperature of 58.8 °C.

For the origin of these results see the supplement of paper PMC7726561.
